TPT1 inhibitor: Candida albicans TPT1 enzyme inhibitors, primary screen, biochemical, fluorescence polarization | AID 1962, 2009 | tRNA 2'-phosphotransferase TPT1 (Candida albicans SC5314) | recombinant caTPT1, FP RNA substrate dephosphorylation | 0.81% of 300,000 active | inhibition, % at 5 µM;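 active = inhibition above the mean of all tested compounds plus 3 SD, set per screening campaign, cut at about 24% in these data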;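 note: plate controls were DMSO alone for no effect and ferristatin control at 100 nM for full effect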
PHOSPHO1 inh: PubChem AID 1565. Phosphoethanolamine/phosphocholine phosphatase (Homo sapiens), Q8TCT1. recombinant PHOSPHO1, absorbance phosphatase assay. inhibition, % at 13.3 µM. 1.1% of 290,000 active; in the data active = inhibition above about 60%
Rpn11 inh: Rpn11 (PSMD14) deubiquitinase inhibitors, primary screen, biochemical, fluorescence polarization, uHTS | 26S proteasome non-ATPase regulatory subunit 14 (Homo sapiens), O00487 | human 26S proteasome, Ub4-pepOG fluorescence polarization; 20S core pre-blocked with epoxomicin | inhibition, % at 20 µM | 0.59% of 360,000 active | AID 588493, 2011;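 active = inhibition at 20 µM, scaled to each plate's controls, above about 33%, limit read from the data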
Target sequence (O00487 whole entry, looked up): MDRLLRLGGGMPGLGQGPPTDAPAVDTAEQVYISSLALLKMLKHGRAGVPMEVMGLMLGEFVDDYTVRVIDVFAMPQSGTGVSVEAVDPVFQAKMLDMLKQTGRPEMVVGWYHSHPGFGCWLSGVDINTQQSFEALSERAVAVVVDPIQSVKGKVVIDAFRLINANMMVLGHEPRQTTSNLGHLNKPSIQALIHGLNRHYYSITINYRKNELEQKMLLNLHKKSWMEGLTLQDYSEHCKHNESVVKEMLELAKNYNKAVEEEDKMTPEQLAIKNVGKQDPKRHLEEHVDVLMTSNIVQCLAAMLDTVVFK
NRP1-CendR mod: modulators of CendR peptide binding to NRP-1, primary screen, biochemical, fluorescence polarization, uHTS; Neuropilin-1 (Homo sapiens), O14786; FAM-RPARPAR peptide binding to NRP-1; inhibition, % at 25 µM; 0.85% of 360,000 active;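 active = inhibition or corrected inhibition above about 18%, plus a signal ratio from 0.5 to 1.5, limit read from the data, passing the limit was not always enough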
HNF4A DNA FP: change in binding of human HNF4A to DNA, primary screen, biochemical, fluorescence polarization, FITC-DNA | Hepatocyte nuclear factor 4-alpha (Homo sapiens), P41235 | 1 h | activity change, % at 10 µM | 0.3% of 360,000 active | AID 1224865, 2016; in the data active = activity change above about 30%, passing the limit was not always enough
CTSL1 counter: Fasciola hepatica cathepsin L1 inhibitors, primary screen, counter-screen for PFM18AAP inhibitor project, biochemical, QFRET, fluorogenic peptide substrate. 0.49% of 300,000 active. inhibition, % at 5.96 µM. AID 1906, 2009. recombinant F. hepatica cathepsin L1, Z-Leu-Arg-MCA fluorescence;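 active = inhibition above the mean of all tested compounds plus 3 SD, set per screening campaign, cut at about 17% in these data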;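 note: 0% = plate median of test compound wells and 100% = 1 µM Z-Phe-Ala-diazomethylketone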
Rpn11 confirm: Rpn11 (PSMD14) deubiquitinase inhibitors, confirmation, biochemical, fluorescence polarization, single concentration. shares compounds with Rpn11 inh. purified human 26S proteasome, Ub4-pepOG fluorescence polarization; proteasome pretreated with epoxomicin. inhibition, % at 20 µM. 29% of 1,900 active. AID 602318, 2012
MMP-2 counter: MMP-2 enzyme inhibition, confirmation, counter-screen for RPN11 inhibitor project, biochemical, fluorescence, single concentration | recombinant MMP-2, FRET peptide cleavage fluorescence | inhibition, % at 20 µM | 4% of 1,900 active | shares compounds with Rpn11 inh;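 note: human MMP-2 activated beforehand with APMA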
Thrombin FP: bovine thrombin protease inhibition, confirmation, counter-screen for Rpn11 inhibitor project, biochemical, fluorescence polarization, single concentration. shares compounds with Rpn11 inh. bovine thrombin cleavage of Ub4-pepOG. inhibition, % at 20 µM. 13% of 1,900 active. AID 602333, 2012;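 active = mean inhibition at least 40% at 20 µM, or signal 3 deviations below plate average, so some actives read negative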;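 note: plate controls were thrombin with DMSO for no effect and buffer wells lacking thrombin for full effect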
Starred values were filed as active, the others as inactive; . = no result given. Most compounds without a hit are left out; they make up all but 3.3% or so of the library. Cut-off read from the data, not from the text of the source, unless noted: active = inhibition above about 40%; inactive = the rest.

SMILES	TPT1 inhibitor	PHOSPHO1 inh	Rpn11 inh	NRP1-CendR mod	HNF4A DNA FP	CTSL1 counter	Rpn11 confirm	MMP-2 counter	Thrombin FP
COc1cc(CN=C(C)c2c(O)n(C3CCCCC3)c(=O)[nH]c2=O)cc(OC)c1	-1	-8	-4	1	2	2	.	.	.
COC(=O)C1=C(c2ccc(F)cc2F)C[C@@H]2CC[C@H]1N2C(=O)NCCNC(C)=O	.	.	0	-2	4	.	.	.	.
CCOC(=O)c1c(C)n(Cc2ccccc2)c2ccc(OCC(O)CNC(C)(C)C)cc12 (configuration not stated)	-2	40	-38	8	3	-1	.	.	.
COc1ccc(CCn2c(O)c(C=Nc3ccccc3F)c(=O)[nH]c2=O)cc1OC	17	45	35*	-3	3	1	-2	-31	1
COc1ccc(-n2c(/C=C/c3ccc(O)cc3)nc3ccccc3c2=O)cc1	8	.	48*	-1	6	1	15	47*	4
Cc1ccc(N2C(=O)NC(=O)/C(=C\c3ccc(N4CCOCC4)cc3)C2=O)cc1	13	-4	7	-19	1	6	.	.	.
COCCO[C@H]1CCC2C3CC=C4C[C@@H](O)CC[C@]4(C)C3CC[C@@]21C (some centres not stated)	.	.	4	18	-2	.	.	.	.
Cc1ccccc1N1CCN(C2CCCN(C(=O)Cc3c(C)noc3C)C2)CC1 (configuration not stated)	4	25	-5	-7	-2	-2	.	.	.
CCCNC(=O)N1[C@H]2CC[C@@H]1C(C(=O)OC)=C(c1ccc(F)cc1F)C2	.	.	-2	32*	-3	.	.	.	.
O=C(N/N=C/c1c(O)n(CCc2ccc(F)cc2)c(=O)[nH]c1=O)c1ccccc1	7	19	39*	-11	3	2	18	-30	-16
COC(=O)C1=C(c2cccc(Cl)c2)C[C@@H]2CC[C@H]1N2C(=O)NCC1CC1	.	.	5	-10	0	.	.	.	.
COc1ccc(CCn2c(O)c(C=NCCCO)c(=O)[nH]c2=O)cc1OC	3	17	-6	20	3	0	.	.	.
Cc1ncc(CN2CCCC(C(=O)c3cccc(Cl)c3)C2)s1 (configuration not stated)	-4	12	-6	16	6	3	.	.	.
CCN1CCN(Cc2cccnc2)CC1	0	.	-1	4	-3	19*	.	.	.
Cc1ccc(Cn2cc(C=O)c(-c3ccc(C)cc3)n2)cc1	0	6	37*	-7	2	-3	3	3	-16
Cc1cc(/C=C2/C(=O)NC(=O)N(c3ccc(Br)cc3)C2=O)c(C)n1C	13	32	52*	-56	3	-3	6	5	-57
O=c1[nH]c(=O)n(Cc2ccccc2)c(O)c1/C=N/NCCO	24	15	47*	-62	19	-5	39	-33	25
C[C@]12C[C@H](O)[C@@H](O)C[C@@H]1CC[C@@H]1[C@@H]2CC[C@]2(C)C(=O)CC[C@@H]12	.	.	-1	3	0	.	.	.	.
CCOC(=O)c1c(-n2c(C)cc(C=C3C(=O)NC(=S)NC3=O)c2C)sc2c1CCCC2	20	36	43*	-167	-6	-2	35	23	17
O=c1[nH]c(=O)n(C2CCCCC2)c(O)c1C=Nc1ccc(N2CCOCC2)cc1	2	-13	0	22	-2	-2	.	.	.

Screens from PubChem BioAssay.
